Compound activity (PubChem BioAssay)
A selection: hits, their analogues and other compounds. The true share with any hit is near 2.1%.
KLF5 inh: kruppel-like factor 5 inhibition; AID 1700; inhibition, % at 5 µM; 290,000 tested, 0.23% active; DLD-1 KLF5 promoter-luciferase reporter, luminescence;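 active = inhibition above a per-plate limit of that plate's mean compound inhibition plus 3 SD, cut at about 60% in these data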;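 note: 0% = DMSO wells and 100% = LY294002 at 200 µM; higher means less KLF5 promoter-driven luciferase light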
aSyn 5UTR inh: MLPCN primary screen, SNCA 5' untranslated region. alpha-synuclein 5'UTR reporter, inhibitor activity. inhibition, % (tested at 7.5 µM). 300,000 tested, 0.82% active. AID 1813; in the data active = inhibition above about 60%;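 note: H4 neuroglioblastoma cells stably carrying SNCA 5'UTR luciferase fusion; 0% = DMSO wells and 100% = positive control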
BaF3 tox: reduces parental Ba/F3 cell viability, JAK2V617F counter-screen; 220,000 tested, 1.1% active; CellTiter-Glo ATP luminescence; inhibition, % at 5.6 µM;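 active = inhibition above a per-campaign cutoff, the mean inhibition of all tested compounds plus 3 SD, cut at about 27% in these data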;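 note: 0% = DMSO wells and 100% = JAK Inhibitor I control wells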
IEC-6 tox: kills IEC-6 intestinal cells in KLF5 counter-screen. IEC-6 cytotoxicity, luminescence viability. inhibition, % at 5 µM. 290,000 tested, 0.78% active. AID 1825;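 note: 0% = plate median of test compound wells and 100% = cytotoxic reference compound wells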
Ba/F3 V617F tox: lowers viability of Ba/F3 cells expressing EpoR and JAK2V617F | 220,000 tested, 1.1% active | AID 1446 | inhibition, % at 5.6 µM | ATP luminescence;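 active = inhibition above the campaign mean plus 3 SD over all tested compounds, cut at about 24% in these data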;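 note: cytokine-independent growth of Ba/F3 cells driven by EpoR plus mutant JAK2; 0% = DMSO-treated cells and 100% = JAK inhibitor I control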
APP 5UTR inh: APP translation inhibition. 190,000 tested, 0.82% active. inhibition, % at 2 µM. AID 1285. SH-SY5Y APP 5'UTR-luciferase reporter, luminescence;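 active = inhibition above a set limit, derived from the sample mean plus 3 SD, cut at about 45% in these data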
IEC-6 cytotox cf: confirmation of cytotoxic compounds in rat IEC-6 intestinal epithelial cells. shares compounds with IEC-6 tox. IEC-6 rat intestinal epithelial viability, luminescence. inhibition, % at 5 µM. 1,900 tested, 63% active;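 note: 0% = vehicle and 100% = reference cytotoxic drug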
Active calls of the source: *; x = not tested or not shown. Cut-off read from the data, not from the text of the source, unless noted: active = inhibition above about 22%; inactive = the rest.

SMILES | KLF5 inh | aSyn 5UTR inh | BaF3 tox | IEC-6 tox | Ba/F3 V617F tox | APP 5UTR inh | IEC-6 cytotox cf
Cc1cccc(/C=N/NC(=O)c2c(-c3ccccc3)noc2C)c1O | 44 | 62* | x | 27* | x | x | 48*
COc1ccc(C(=O)C(CCC(CNC(C)(C)C)C(=O)c2ccc(OC)cc2)CNC(C)(C)C)cc1 (configuration not stated) | -3 | 65* | 101* | 71* | 102* | 97* | 60*
O=C(CN1CCN(c2ccccn2)CC1)Nc1cccc(F)c1 | -22 | -9 | x | -4 | x | x | x
CCCCCCn1ccc(=N)cc1 | 6 | 13 | 69* | 28* | 92* | 2 | 26*
C=CCc1cccc(/C=N/NC(=O)c2ccccc2OC)c1O | -13 | 8 | 4 | 41* | -1 | 8 | 19
Cc1ccc(CSCC(=O)Nc2ccccc2C(=O)O)cc1 | -101 | -94 | x | 29* | x | x | 25*
O=[N+]([O-])c1ccc(-c2ccc(/C=N/Nc3nc(N4CCCC4)nc(N4CCCC4)n3)o2)cc1 | -11 | -13 | -1 | -9 | -2 | -4 | x
COc1cccc(C(=O)NCc2ccco2)c1OC | -26 | 5 | x | 1 | x | x | x
Cc1cccc(NC(=O)c2ccc([N+](=O)[O-])o2)c1C | -17 | -49 | -8 | 34* | 5 | 5 | 23*
CC(NS(=O)(=O)c1ccc2c(c1)CC(=O)N2C)c1ccccc1 (configuration not stated) | -6 | 17 | x | 4 | x | x | x
CC12C(=O)N(c3ccc(OC(=O)c4ccco4)cc3)C(=O)C1C1c3ccccc3C2c2ccccc21 (configuration not stated) | -16 | 12 | 3 | -2 | -3 | 8 | x
CSc1nnc(NC(=O)c2nc(S(=O)(=O)Cc3ccccc3)ncc2Cl)s1 | 20 | -35 | x | 34* | x | x | 9
Nn1cnnc1N/N=C/c1ccc(Cl)c([N+](=O)[O-])c1 | -21 | -52 | 3 | 52* | 2 | -2 | 2
COc1cc(/C=N/Nc2snc(SC)c2C#N)cc(OC)c1OC | -6 | 9 | 5 | 26* | 4 | 8 | 49*
CC1CC(C)C[N+](=C2C=C(N3CCCC3)CC(C)(C)C2)C1 (configuration not stated) | 9 | -14 | 72* | 35* | 92* | 7 | 23*
Cc1ccc(NC(=O)C2CC(O)CN2C(=O)OCc2ccccc2)c(C)c1 (configuration not stated) | -10 | -6 | x | -4 | x | x | x
CC(C)CC(=O)Nc1cccc(-c2nc3ncccc3o2)c1 | -27 | -12 | x | 5 | x | x | x
COc1ccc(S(=O)(=O)N2CCOc3ccccc32)cc1 | 52 | 7 | x | 60* | x | x | 37*
CCN1/C(=C/c2ccc3cc(C)ccc3[n+]2CC)Sc2ccccc21 | 41 | 100* | 106* | 50* | 102* | 81* | 70*
Cc1ccc(C)c(Cn2c(C(=O)OC(C)C)cc3c2ccn3C)c1 | -1 | 10 | 2 | 29* | 5 | -1 | 17
c1ccc(-c2noc(-c3ccncc3)n2)nc1 | -66 | -62 | 34* | 29* | 33* | -104 | 25*
S=C(NCCN1CCOCC1)N/N=C/c1cccs1 | -45 | 7 | x | 30* | x | x | -15
O=C1C(=O)N(CCS(=O)(=O)c2ccccc2)c2ccc(Cl)cc21 | -15 | -27 | x | 40* | x | x | 4
CCOC(=O)c1cc2c(ccn2C)n1CC(=O)N(Cc1ccccc1)c1ccc(F)cc1 | 5 | 29 | 9 | -8 | 0 | 0 | x
CCCn1c(CN2CCN(C(=O)OCC)CC2)nc2cc(NC(=O)CC)ccc21 | 61 | -23 | x | 53* | x | x | 24*
SMILES | KLF5 inh | aSyn 5UTR inh | BaF3 tox | IEC-6 tox | Ba/F3 V617F tox | APP 5UTR inh | IEC-6 cytotox cf
CCOc1ccc(S(=O)(=O)Nc2ccc(C(=O)NCCCN3CCOCC3)cc2)cc1 | x | -9 | x | x | x | x | x
NC(=O)c1c(NC(=O)c2ccc([N+](=O)[O-])o2)sc2c1CCCC2 | 24 | 95* | x | 100* | x | x | 39*
COc1ccc(C(=O)Nc2cccc3c2CCCC3)cc1 | -9 | -132 | x | 24* | x | x | 22
Fc1ccc(N2CCN(Cc3cn[nH]c3-c3ccccc3)CC2)cc1 | 4 | 3 | -1 | 8 | 2 | x | x
CN(c1ccccc1)S(=O)(=O)c1ccc(NC(=O)c2nc(S(C)(=O)=O)ncc2Cl)cc1 | 23 | 16 | x | 95* | x | x | 3
O=C(Nc1nc2ccccc2[nH]1)c1ccc([N+](=O)[O-])cc1 | -87 | -28 | 3 | 6 | 5 | -190 | x
Cc1ncc(CO)c(/C=N/NC(=S)Nc2ccc(F)cc2)c1O | -41 | 13 | 4 | -6 | 2 | 32 | x
